BAZ2B block: BAZ2B (human) inhibition. Q9UIF8. AlphaScreen BAZ2B-H3K14Ac peptide displacement. Potency, µM (highest dose often 114 µM), for inactives: at the top dose activity change, negative = inhibition, actives largely listed as inhibitors. hit rate 4.4% among 360,000. AID 504333; note: potency is the fitted concentration of half-maximal effect; % is set by controls: 0 for no effect and ±100 for the full control effect; nearly all actives have a fitted effect of over 60% in size
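BAZ2B (50 nM) with biotin-H3(5-23)K14Ac peptide (50 nM) in PBS pH 7.4, 0.01% Tween-20, preformed 30 min, then compound 30 min at room temperature; top concentration 110uM. AlphaScreen streptavidin donor/nickel chelate acceptor beads (10 ug/mL final), 20 min dark, signal read.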
HP1b binding inh: inhibitors of HP1-beta chromodomain binding to methylated histone tails. P83916. AlphaScreen HP1-beta / biotin-H3K9me3 peptide binding. Potency, µM (series often up to 114 µM), for the others: at the top dose activity change, negative = inhibition, actives largely listed as inhibitors. hit rate 0.56% among 390,000. AID 540317; note: potency is the fitted concentration of half-maximal effect; nearly all actives have a fitted effect of over 70% in size
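AlphaScreen: HP1-beta (50 nM) preformed 30 min with biotin-H3(1-18)K9me3 peptide (50 nM) in PBS pH 7.4, 0.01% Tween-20. Compound added for 30 min at RT, then streptavidin donor/nickel chelate acceptor beads (10 ug/mL) for 30 min.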
L3MBTL1 inh: inhibitors of human L3MBTL1. Q9Y468. Potency, µM (highest dose often 57.1 µM), for the others: at the highest dose activity, negative = inhibition, most hits filed as inhibitors. hit rate 0.66% among 230,000. AID 485360. AlphaScreen L3MBTL1–H3K9me1 peptide binding; note: potency is the fitted concentration of half-maximal effect; % is set by controls: 0 for no effect and ±100 for the full control effect; nearly all actives have a fitted effect of over 60% in size
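Read-out is AlphaScreen signal from streptavidin donor and nickel chelate acceptor beads (10 ug/mL final each) bridging L3MBTL1 (50 nM) and biotinylated K9-monomethylated H3(1-15) peptide (75 nM), after 30 min compound exposure at room temperature.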
G9a inh: blocks human histone lysine methyltransferase G9a; Q96KQ7; G9a H3K9 monomethylation, AlphaScreen, 2 h; Potency, µM (top dose mostly 102 µM), for inactives: at the top dose activity, negative = inhibition, actives largely listed as inhibitors; hit rate 8.8% among 350,000; note: potency is the fitted concentration of half-maximal effect; % is set by controls: 0 for no effect and ±100 for the full control effect; nearly all actives have a fitted effect of over 75% in size
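AlphaScreen detection with an anti-monomethyl H3K9 antibody quantified product after a 2 h room-temperature reaction containing 500 nM biotinylated H3K9 peptide, 20 µM SAM and 20 nM enzyme, which had been preincubated 15 min with compound.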
JMJD2A Tudor inh: blocks the human JMJD2A Tudor domain; AID 504339; Potency, µM (top dose mostly 114 µM), without a hit: top-dose activity change, negative = inhibition, hits mostly inhibitors; hit rate 4.4% among 390,000; AlphaScreen JMJD2A-Tudor / H3K4me3 peptide binding; note: potency is the fitted concentration of half-maximal effect; % is set by controls: 0 for no effect and ±100 for the full control effect; nearly all actives have a fitted effect of over 50% in size
PI5P4Ka inh: inhibitors of human PI5P4K alpha | max response, % | P48426 | AID 652105 | hit rate 1.2% among 330,000 | PI5P4Kalpha enzyme, ADP-Glo luminescence, 60 min; active compounds read low; active = max response of -50% or lower; inconclusive = between -30% and -50%; inactive = -30% or higher; note: value at the top dose of about 77 µM; % is set by controls: 0 for no effect and ±100 for the full control effect
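Reactions run in 0.038 M HEPES pH 7.4, 0.28 mM EGTA, 0.1% CHAPS and 5% DMSO, with PI5P4Kalpha, substrate, compound and 5 microM ATP final, one hour at room temperature. Readout is ADP-Glo luminescence.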
Starred values were filed as active, the others as inactive; [ ] = another dose, or the depositor's remark. Most compounds without a hit are left out; they make up all but 11% or so of the library. Unless noted, calls come from the whole dose curve; as a rule, active = well fitted inhibition curve with a large enough effect; inconclusive = small, poorly fitted or top-dose-only effect; inactive = no such curve, though single readings can be large or run the other way.

Results for O=C(O)c1n[nH]c2c1CCCC2 ?
BAZ2B block: 56µM*; HP1b binding inh: 9%; G9a inh: -27%[12.7 µM]; JMJD2A Tudor inh: 25µM*; PI5P4Ka inh: -9

How did COC(=O)c1ccccc1NC(=O)c1ccc(-c2nc(COc3ccccc3)c(C)o2)cc1 do in these assays?
BAZ2B block: -27%; HP1b binding inh: 31%; G9a inh: -26%[59 µM]; JMJD2A Tudor inh: -7%

How did CCCc1cc(C(=O)Nc2sc(C(C)=O)c(C)c2C(=O)OCC)no1 do in these assays?
BAZ2B block: -3%; HP1b binding inh: 6%; L3MBTL1 inh: 3%; G9a inh: inconclusive; JMJD2A Tudor inh: 0%; PI5P4Ka inh: -15

What do the screens show for `CCOc1ccc(NC(=O)c2cc3sc(Cl)cc3n2CC)cc1`?
BAZ2B block: 5%; HP1b binding inh: 41%; G9a inh: -1%[59 µM]; JMJD2A Tudor inh: 7%

What do the screens show for `Cc1cc(C)c2c(=O)n(CC(=O)N3CCC(Cc4ccccc4)CC3)sc2n1`?
BAZ2B block: 1%; L3MBTL1 inh: -9%; G9a inh: 1.6µM*

Results for O=C(OCCCN1CCOCC1)c1ccc(O)c(O)c1 ?
BAZ2B block: -29%; HP1b binding inh: 22%; L3MBTL1 inh: -1%; G9a inh: 13µM*; JMJD2A Tudor inh: 32µM*; PI5P4Ka inh: 4

What do the screens show for `COc1ccc(/C=C/C(=O)NC(=S)Nc2cc([N+](=O)[O-])ccc2O)cc1OC`?
BAZ2B block: inconclusive; HP1b binding inh: inconclusive; L3MBTL1 inh: -19%; G9a inh: 28µM*; JMJD2A Tudor inh: 89µM*; PI5P4Ka inh: -25

How did Cc1ccc(Nc2c(-c3ccc(N(C)C)cc3)nc3ccccn23)cc1 do in these assays?
BAZ2B block: -20%; HP1b binding inh: inconclusive; G9a inh: inconclusive; JMJD2A Tudor inh: 7.9µM*

What do the screens show for `COc1ncc2nc(-c3ccc(F)cc3)c(=O)n(-c3ccccc3)c2n1`?
G9a inh: 7%[0.501 µM]

How did COc1cc(Nc2nc3c(S(=O)(=O)c4cccc(Cl)c4)nnn3c3ccsc23)cc(OC)c1 do in these assays?
BAZ2B block: -16%; HP1b binding inh: 43%; G9a inh: 22%[59 µM]; JMJD2A Tudor inh: 2%

Results for CC(C)CC(=O)NNC(=S)Nc1ccc(S(N)(=O)=O)cc1 ?
BAZ2B block: -35%; HP1b binding inh: -3%; L3MBTL1 inh: 10%; G9a inh: 5.6µM*; JMJD2A Tudor inh: 2%; PI5P4Ka inh: -6

What do the screens show for `c1ccc(Cn2c(SCc3nc4ccccc4s3)nnc2-c2ccco2)cc1`?
BAZ2B block: inconclusive; HP1b binding inh: inconclusive; L3MBTL1 inh: 2%[11.4 µM]; G9a inh: 7.1µM*; JMJD2A Tudor inh: 32µM*; PI5P4Ka inh: -73*

Results for CC(C)COc1ccc(Cc2cnc(N)nc2N)cc1 ?
BAZ2B block: -14%; HP1b binding inh: 14%; G9a inh: -9%[59 µM]; JMJD2A Tudor inh: -27%; PI5P4Ka inh: 1

Results for COc1ccc(-c2c(C3C4C=CCCC4(C)C(=O)N3Cc3ccccc3)ccc3ccccc23)cc1 (stereo not given) ?
HP1b binding inh: -15%; JMJD2A Tudor inh: -32%

Results for Cn1c(=O)c2[nH]c(=O)cnc2n(C)c1=S ?
BAZ2B block: -15%; HP1b binding inh: -10%; L3MBTL1 inh: 4%; G9a inh: 50µM*; JMJD2A Tudor inh: -6%; PI5P4Ka inh: -3

How did CN(C)c1ccc(CNC(=O)C2CCN(C(=O)c3ccc(-n4ccc5ccccc54)s3)CC2)cc1 do in these assays?
BAZ2B block: -29%; HP1b binding inh: inconclusive; G9a inh: inconclusive; JMJD2A Tudor inh: 18µM*

Results for COc1cc(NC(=O)CC2C(=O)N(c3cccc(C)c3)C(=O)N2Cc2ccc(F)cc2)cc(OC)c1 (stereo not given) ?
BAZ2B block: 0%; HP1b binding inh: 35%; G9a inh: -6%[59 µM]; JMJD2A Tudor inh: 13%

What do the screens show for `O=C(NNc1c2ccccc2nc2ccccc12)c1ccccc1O`?
BAZ2B block: 7.9µM*; HP1b binding inh: -8%; L3MBTL1 inh: -26%; G9a inh: inconclusive; JMJD2A Tudor inh: inconclusive; PI5P4Ka inh: -11

Results for CN(C)c1ccc(C(C(=O)NCC2CCCO2)N(C(=O)c2snc(C(N)=O)c2N)c2ccc3c(c2)OCO3)cc1 (stereo not given) ?
BAZ2B block: inconclusive; HP1b binding inh: -7%[57 µM]; G9a inh: 40µM*; JMJD2A Tudor inh: inconclusive; PI5P4Ka inh: -17

Results for CCOc1ccc(Nc2nc(N)c(C(=O)c3ccccc3Cl)s2)cc1 ?
BAZ2B block: inconclusive; HP1b binding inh: inconclusive; G9a inh: -33%[59 µM]; JMJD2A Tudor inh: 45µM*

What do the screens show for `COc1ccccc1CNCC(=O)Nc1ccc(C(F)(F)F)cc1`?
BAZ2B block: 56µM*; HP1b binding inh: 6%; G9a inh: 22µM*; JMJD2A Tudor inh: -14%; PI5P4Ka inh: 0

What do the screens show for `COc1ccc(-n2cc(C(=O)NCc3ccc(Cl)cc3)c3ccccc3c2=O)cc1`?
BAZ2B block: inconclusive; HP1b binding inh: 52%; G9a inh: -45%[59 µM]; JMJD2A Tudor inh: -33%

What do the screens show for `CCOc1ccc(-c2cc3c(=O)n(Cc4nc(-c5ccc(OC(C)C)cc5)oc4C)ccn3n2)cc1Cl`?
BAZ2B block: 0%; HP1b binding inh: 33%; G9a inh: -35%[59 µM]; JMJD2A Tudor inh: -15%

Results for CC(=O)c1ccc(Nc2cc(C)nc3nc(C)nn23)cc1 ?
BAZ2B block: 6%; HP1b binding inh: 40%; L3MBTL1 inh: 7%; G9a inh: 79µM*; JMJD2A Tudor inh: -4%; PI5P4Ka inh: -9

How did Cc1ccc(NC(=O)C2CCCN(c3ncnc4onc(C)c34)C2)c(Cl)c1 (stereo not given) do in these assays?
BAZ2B block: 8%[57.1 µM]; HP1b binding inh: 31%; G9a inh: -19%[59 µM]; JMJD2A Tudor inh: 1%

Results for CC[n+]1ccc(/C=C/c2c[nH]c3ccccc23)cc1 ?
BAZ2B block: -8%; HP1b binding inh: 36%; L3MBTL1 inh: 8%; JMJD2A Tudor inh: inconclusive; PI5P4Ka inh: 2

Results for COc1cc(CNCCc2ccccc2)ccc1OCc1ccc(Cl)nc1 ?
BAZ2B block: 2%; HP1b binding inh: 17%; G9a inh: 13%[12.7 µM]; JMJD2A Tudor inh: -13%

What do the screens show for `Cc1nnc(N2C(=O)C(=O)/C(=C(/O)c3ccc4c(c3)OCCO4)C2c2ccc(F)cc2)s1` (stereo not given)?
BAZ2B block: -25%[57.1 µM]; HP1b binding inh: 80%; G9a inh: 45µM*; JMJD2A Tudor inh: -18%; PI5P4Ka inh: -12

What do the screens show for `Cc1ccc(C)c(CN2CCCN(Cc3ccccc3C)S2(=O)=O)c1`?
BAZ2B block: 53%; HP1b binding inh: 113%; G9a inh: 45%[59 µM]; JMJD2A Tudor inh: 57%

From PubChem
